A selection: hits, their analogues and other compounds. The true share with any hit is near 7.3%.
NPC1 prom act: qHTS Assay for NPC1 Promoter Activators. Huh7 NPC1 promoter luciferase reporter, 24 h. Potency, µM (top dose mostly 9.22 µM), for the others: at the highest dose activation, actives largely listed as activators. 320,000 compounds, 2.4% hits. AID 485313, 2010; also: % of control where 0% means no effect; nearly all actives have a fitted effect of over 60% in size
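Quantitative HTS used a cell-based reporter: Huh7 cells stably bearing the NPC1 promoter upstream of luciferase were treated with compounds for 24 h, and promoter activation was read as luminescence.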
ELG1 genotoxic: qHTS screen for small molecules that induce genotoxicity in human embryonic kidney (HEK293T) cells expressing luciferase-tagged ELG1; 330,000 compounds, 1.3% hits; Potency, µM (top dose mostly 46 µM), for inactives: at the highest dose activity change, positive = activation, most hits filed as activators; AID 504466, 2011; HEK293T ELG1-luciferase reporter, luminescence, 16 h; also: % of control where 0% means no effect; nearly all actives have a fitted effect of over 60% in size
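After overnight (16 hr) compound treatment at 37 °C, ELG1-luciferase HEK293T cells were lysed with ONE-Glo; luminescence quantified 30 min later at room temperature.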
Rab9 prom act: qHTS Assay for Rab9 Promoter Activators; Huh7 Rab9 promoter-luciferase reporter, luminescence, 24 h; Potency, µM (series often up to 9.22 µM), inactives show at the top dose activation, negative = inhibition, most hits filed as activators; 320,000 compounds, 2.8% hits; AID 485297, 2010; also: % of control where 0% means no effect; nearly all actives have a fitted effect of over 60% in size
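Luminescence read-out: Huh7 cells stably expressing Rab9-luciferase, treated 24 h with compound at 37 °C, then lysed with luciferase reagent for 10 min at ambient before reading.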
uPA generation: qHTS for Inhibitors of Cell Surface uPA Generation | 330,000 compounds, 0.31% hits | cell surface uPA generation assay, qHTS | AID 540303, 2011 | Potency, µM (titrated, usually from 38.3 µM), for the others: top-dose activity change, negative = inhibition, usual class: inhibitors; active = well fitted inhibition curve with a large enough effect; inconclusive = small, poorly fitted or top-dose-only effect; inactive = no such curve, though single readings can be large or run the other way; tested in mouse RAW 264.7 cells; also: % is scaled to controls: 0 for no effect and ±100 for the full control effect; nearly all actives have a fitted effect of over 55% in size
FLuc counter: qHTS profiling assay for firefly luciferase inhibitor/activator using purifed enzyme and Km concentrations of substrates (counterscreen for miR-21 project). Potency, µM (series often up to 57.5 µM), for inactives: at the highest dose activity change, negative = inhibition, most hits filed as inhibitors. purified FLuc, Km substrates, luminescence inhibition. 360,000 compounds, 6.9% hits. AID 588342, 2011. Luciferin 4-monooxygenase (Photinus pyralis), P08659;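 also: plate controls were vehicle for no effect and reference inhibitor for full effect; nearly all actives have a fitted effect of over 55% in size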
Target sequence (P08659 whole entry, looked up): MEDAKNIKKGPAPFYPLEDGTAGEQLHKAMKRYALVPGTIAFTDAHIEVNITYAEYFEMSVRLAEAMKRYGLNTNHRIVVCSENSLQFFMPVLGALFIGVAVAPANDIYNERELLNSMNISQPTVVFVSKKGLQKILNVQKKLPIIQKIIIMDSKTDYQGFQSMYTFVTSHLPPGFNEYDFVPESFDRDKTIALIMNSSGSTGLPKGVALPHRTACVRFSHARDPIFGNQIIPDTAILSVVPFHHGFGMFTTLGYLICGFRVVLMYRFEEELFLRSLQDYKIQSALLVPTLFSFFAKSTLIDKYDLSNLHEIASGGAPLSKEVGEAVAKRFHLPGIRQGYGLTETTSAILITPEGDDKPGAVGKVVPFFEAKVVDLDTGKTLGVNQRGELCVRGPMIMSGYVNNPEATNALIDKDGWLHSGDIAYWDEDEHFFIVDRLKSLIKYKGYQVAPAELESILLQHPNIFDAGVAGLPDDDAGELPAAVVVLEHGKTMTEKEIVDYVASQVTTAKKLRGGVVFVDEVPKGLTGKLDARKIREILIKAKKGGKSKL
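Purified P. pyralis luciferase (10nM final) with 10uM D-luciferin and 10uM ATP (Km levels) in 50mM Tris acetate pH 7.5, 10mM Mg acetate, 0.01% Tween-20, 0.05% BSA; qHTS 6-point titration, ~60 µM downward; luminescence read.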
SMN2 splice up: qHTS Assay for Enhancers of SMN2 Splice Variant Expression | HEK293 SMN2-luciferase splicing reporter, luminescence, 30-36 h | Potency, µM (series often up to 46.1 µM), for inactives: top-dose activity change, positive = activation, most hits filed as activators | 210,000 compounds, 2.8% hits; also: % of control where 0% means no effect; nearly all actives have a fitted effect of over 55% in size
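qHTS luciferase splicing reporter: luminescence rises when SMN2 exon 7 is included in transfected HEK293 cells. Compound exposure lasted 30-36 h at 37C, with 4.5 mM final sodium butyrate as control, followed by a ONE-Glo read.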
Starred values were filed as active, the others as inactive; u = inconclusive; x = no result shown; [ ] = remark or other dose. Unless noted, calls follow the shape of the dose curve; as a rule, active = well fitted curve in the direction sought with a large enough effect; inconclusive = small, poorly fitted or top-dose-only effect, or another doubt; inactive = no such curve, though single readings can be large; an effect the other way counts as inactive or inconclusive. Potency is read from the fitted curve at half-maximal effect.

SMILES	NPC1 prom act	ELG1 genotoxic	Rab9 prom act	uPA generation	FLuc counter	SMN2 splice up
CCN(CC)c1ccc(/C=C2/C(=O)c3ccc(C(=O)O)cc3C2=O)cc1	-2%	u	-6%	-4%	0.48µM*	-2%
COc1cc(OC)c2c(-c3cccc(-c4sccc4C(C)=O)c3)cc(=O)oc2c1	x	u	x	2.8µM*	x	x
Cc1ccc(N2C(=O)c3n[nH]c(C)c3C2c2ccccc2Cl)cc1 (configuration not stated)	x	x	x	x	-15%	11%
COc1ccc(-c2oc(=O)c3cc(OC)c(OC)cc3c2-c2ccc3c(c2)OCO3)cc1	x	0%	x	10%	x	x
Cc1ccc(NC(=O)Cn2c(=O)ccc3cc(S(=O)(=O)N4CCCC4)ccc32)cc1N(C)C	x	x	x	x	-1%	x
N=C1SCC(=O)N1/N=C/c1ccccc1	0%	-20%	1%	-6%	5.4µM*	-33%
COc1ccc(-n2nc(C(=O)NCC(=O)N3CCN(Cc4ccccc4)CC3)c3ccccc3c2=O)cc1OC	0%	-5%	-2%	-3%	u	x
CCC(=O)n1nc(-c2ccc(OC)cc2)nc1SC	27%	u	u	0%	19µM*	u
COC(=O)c1ccc(CNC(=O)C2CCC(=O)N(CCN3CCOCC3)C2)cc1 (configuration not stated)	-5%	8%	3%	6%	6%	x
COc1ccc(NC(=S)Nc2cc(C)[nH]n2)cc1Cl	u	15%	u	6%	17µM*	x
CCOC(=O)COc1ccc2c(=O)c(-c3ccccc3)coc2c1	-1%	2%	-5%	0%	17µM*	x
Cc1nc(N)sc1-c1csc(NCc2ccccc2)n1	-6%	2%	-6%	0%	u	-19%
COc1ccc(C(=O)Nc2noc3ccccc23)cc1	x	x	x	x	0.24µM*	u
Cc1c2cnn(CC(=O)NCCc3ccccc3)c(=O)c2c(C)n1Cc1ccccc1Cl	x	x	x	x	-19%	0%
Cc1ccc(NC(=O)c2cc3ccccc3o2)nc1	4µM*	0.73µM*	3.2µM*	-11%	1.9µM*	x
CCN(CC)c1ccc(/C=N/NC(=O)Cc2ccc(OC)c(OC)c2)cc1	0%	1%	-13%	-9%	u	x
Cc1ccc(-c2cc(C(=O)N/N=C/c3c[nH]c4ccccc34)n[nH]2)o1	9%	-7%	0%	u	11µM*	5%
CCC(=O)N1CCc2cc(S(=O)(=O)NC(Cc3ccccc3)C(=O)Nc3cccc(OC)c3)ccc21 (configuration not stated)	x	x	x	x	-1%	-9%
COc1ccc(Cl)cc1NC(=O)Nc1ccc(C(=O)N2CCCC2)cc1	20%	-6%	19%	3%	21µM*	x
Cc1ccc(N2C(=O)c3ccccc3C2C(=O)c2cc(C)ccc2O)cc1 (configuration not stated)	23%	-1%	21%	u	u	13µM*
CC[C@]1(O)C[C@@H]2CN(CCc3c([nH]c4ccccc34)[C@@](C(=O)OC)(c3cc4c(cc3OC)N(C)C3[C@]45CCN4CC=C[C@](CC)(C45)[C@@H](OC(C)=O)[C@]3(O)C(=O)OC)C2)C1 (some centres not stated)	x	x	x	x	x	-28%
CC(=O)N=c1sc2ccccc2n1C	-3%	14%	14%	-3%	-1%	-16%
COc1ccc(-n2nc(C(=O)NCC3CCCO3)c3ccccc3c2=O)cc1 (configuration not stated)	1%	0%	-1%	-4%	2%	x
Cc1ccc(OCCNC(=O)c2cccc(C)c2)cc1	16%	3%	5%	5%	1%	x
Cc1ccc(C2C(C#N)=C(N)Oc3cc(N)ccc32)cc1 (configuration not stated)	-7%	-1%	5%	-23%	-4%	x
SMILES	NPC1 prom act	ELG1 genotoxic	Rab9 prom act	uPA generation	FLuc counter	SMN2 splice up
CC(=O)Nc1cccc(Oc2ccc([N+](=O)[O-])cc2Cl)c1	0%	14%	17%	1%	24µM*	9%
CCN(CC)CC(=O)Nc1nc(-c2ccc(Cl)cc2)cs1	19%	4%	3%	-1%	-19%	-2%
C(=Nc1ccc(N2CCOCC2)cc1)c1c[nH]c2ccccc12	5%	10%	24%	-10%	u	x
O=C(c1ccc(C#CC2(O)CCCCC2)cc1)N1CCN(C(c2ccccc2)c2ccccc2)CC1	-1%	9%	1%	6%	-2%	-2%
CCOC(=O)Cc1csc(NC(=O)/C=C/c2ccccc2Cl)n1	u	-7%	u	-8%	1.2µM*	x
CCN(c1ccccc1)S(=O)(=O)c1c(-c2ccc(C)cc2)csc1C(=O)OC	x	x	x	x	-10%	x
COC(=O)c1ccc(Nc2ncnc3c2cnn3-c2cccc(C)c2)cc1	0%	2%	3%	-18%	-6%	x
CC1(C)CC(Cc2nc(=S)[nH][nH]2)C(=O)O1 (configuration not stated)	6%	-9%	-3%	5%	0%	16%
CCOc1ccc(CNC(=O)c2cnc3sc(N(CC)CC)nn3c2=O)cc1OC	x	x	x	x	-2%	x
CC(=O)N1N=C(c2ccc(Cl)cc2)OC1c1ccc(C(C)C)cc1 (configuration not stated)	24%	u	29%	4%	12µM*	19%
NS(=O)(=O)c1ccc(-c2ccc(/C=N/Nc3ccc(C(=O)O)cc3)o2)cc1	5%	10%	1%	0%	7.6µM*	x
O=C(COC(=O)C12CC3CC(CC(C3)C1)C2)Nc1ccccc1F	0%	5%	2%	1%	11µM*	-6%
Cc1ccc(-c2cc(C(=O)N3CCOCC3)no2)cc1	0.32µM*	u	0.32µM*	-11%	0.54µM*	x
CCOc1ccc(N=Nc2c(=O)[nH]n3c(C)cc(C)nc23)cc1	4%	3%	5%	-3%	-19%	-6%
O=C(NCc1cccs1)c1noc2c1CCCCC2	u	18µM*	u	x	u	29%
Cc1nn(-c2ccc(N3CCCCC3)nn2)c(C)c1CCC(=O)Nc1ccc(F)cc1F	x	x	x	x	15µM*	x
NNC(=O)c1ccc(Cn2cc(Cl)cn2)o1	-5%	0%	-1%	-13%	-16%	x
COc1ccc(-c2csc(=Nc3ccccc3)n2CCO)cc1	21%	u	-5%	2%	17µM*	-71%
COc1cc(C=O)ccc1OCc1ccccc1Br	u	u	u	-5%	9.5µM*	u
COC(=O)c1ccc2nc(NC(=O)C3CCCCC3)sc2c1	0.89µM*	u	0.32µM*	-7%	u	x
CC(=O)NN1C(=O)/C(=C2/Sc3ccccc3N2C)SC1=S	4%	u	0%[1.84 µM]	-8%	1%	x
CCc1nnc2n1N(C(C)=O)C(c1ccc(C(C)(C)C)cc1)=C(C(C)=O)S2	x	x	x	x	-3%	x
O=C(Nc1ccccn1)c1cccc(S(=O)(=O)N2CCOCC2)c1	0%	-4%	-4%	-6%	6%	-2%
